Reference: PubChem BioAssay
Activity calls are given as the source filed them.

Columns and labels:
[1] = tested on: Plasmodium falciparum Sir2 (PF13_0152, Sir2A); test: pfSir2 binders on small-molecule microarrays, primary screen, biochemical, small-molecule microarray, 635 nm fluorescence (AID 1098); settings: small-molecule microarray binding, fluorescence 635 nm; higher = more signal;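 further: score merges spot fluorescence intensity with its signal-to-noise ratio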
[2] = small-molecule microarray binders of probe aDKK1, primary screen, biochemical, biotinylated probe, 635/667 nm fluorescence (AID 1099); settings: higher = more signal;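 further: score merges 667nm spot fluorescence with signal to noise across triplicate slides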
[3] = small-molecule microarray binders of probe aCHRDL2, primary screen, biochemical, biotinylated probe, 635/667 nm fluorescence (AID 1100); settings: higher = more signal
[4] = splicing luciferase reporter signal modulators, primary screen, spliceosome inhibition project, cell-based, HEK293, splice +/- reporter (AID 1101); settings: luminescence, 24 h, higher = more signal, called active from +8 up or from −8 down;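 further: HEK293 cells carrying a splicing-competent luciferase reporter gene; test concentration not given here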
[5] = molecular target: Fibroblast growth factor 10 (Homo sapiens) (UniProt O15520); test: FGF10 binders on small-molecule microarrays, primary screen, biochemical, small-molecule microarray, 635 nm fluorescence (AID 1102); settings: FGF10 binding, fluorescence 635 nm, higher = more signal
[6] = tested on: glycogen synthase kinase-3 (GSK3A per assay name; protocol says GSK3B); test: GSK3 binders on small-molecule microarrays, primary screen, biochemical, small-molecule microarray, 635 nm fluorescence, GSK3A (AID 1103); settings: small-molecule microarray binding, fluorescence 635 nm; higher = more signal; further: the record names both GSK3A and GSK3B
[7] = molecular target: Epidermal growth factor receptor (Homo sapiens) (UniProt P00533); test: EGFR binders on small-molecule microarrays, primary screen, biochemical, small-molecule microarray, 635 nm fluorescence (AID 1104); settings: EGFR binding, higher = more signal;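 further: score merges 667 nm emission intensity with spot signal to noise over triplicate slides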
[8] = molecular target: Follistatin-related protein 3 (Homo sapiens) (UniProt O95633); test: FSTL3 binders on small-molecule microarrays, primary screen, biochemical, small-molecule microarray, 635 nm fluorescence (AID 1105); settings: FSTL3 binding, higher = more signal;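 further: score merges emission near 667 nm and signal to noise per printed spot across three slides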
[9] = molecular target: Dickkopf-related protein 1 (Homo sapiens) (UniProt O94907); test: DKK1 binders on small-molecule microarrays, primary screen, biochemical, small-molecule microarray, 635 nm fluorescence scan (AID 1106); settings: DKK1 binding, higher = more signal;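 further: score merges emission near 667 nm with signal to noise over three replicate slides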
[10] = tested on: Inhibin beta A chain (activin A); test: INHBA (activin A) binders on microarrays, primary screen, biochemical, small-molecule microarray, 635 nm fluorescence scan (AID 1107); settings: small-molecule microarray binding, higher = more signal;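 further: mouse activin A protein probed at 4.33 µg/mL on printed slides; score merges bound-protein fluorescence near 667 nm with spot signal-to-noise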
[11] = tested on: Human papillomavirus type 1a protein E7 (residues 44-93); test: HPV1a E7 fragment binders on microarrays, primary screen, biochemical, small-molecule microarray, residues 44-93, 635 nm fluorescence (AID 1108); settings: small-molecule microarray binding, fluorescence 635 nm; higher = more signal;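 further: E7 fragment applied at 1 µg/mL in TBST for 1 h at 4 C; score combines spot fluorescence with its signal to noise ratio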
[12] = modulators of HCV replicon luciferase signal, primary screen, HCV replication inhibitor project, Huh7 cells, luciferase reporter (AID 1109); settings: 48 h, higher = more signal;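 further: huh7 hepatoma cells harbouring a luciferase neomycin HCV replicon reporter; luciferase luminescence as measure of HCV replicon replication; test concentration not given here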
[13] = molecular target: Left-right determination factor 2 (Homo sapiens) (UniProt O00292); test: LEFTY2 binders on small-molecule microarrays, primary screen, biochemical, small-molecule microarray, 635 nm fluorescence scan (AID 1110); settings: LEFTY2 binding, higher = more signal
[14] = molecular target: Calmodulin-1 (Homo sapiens) (UniProt P0DP23); test: CALM1 binders on microarrays, EGTA buffer, profiling panel, biochemical, small-molecule microarray, Cy5-labelled CALM1 (AID 1111); settings: Cy5-CALM1 binding fluorescence, higher = more signal;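 further: labelled calmodulin applied in Tris saline Tween buffer holding calcium plus EGTA and DTT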
[15] = molecular target: Calmodulin-1 (Homo sapiens) (UniProt P0DP23); test: calcium-bound CALM1 binders on microarrays, profiling panel, artefact control for SMM control-protein annotation, biochemical, small-molecule microarray, Cy5-labelled CALM1, plus calcium (AID 1112); settings: Cy5-CALM1 binding fluorescence, higher = more signal;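 further: score merges spot fluorescence with signal to noise from triplicate slides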
[16] = small-molecule microarray binders of probe aWnt5a, primary screen, biochemical, biotinylated probe, 635/667 nm fluorescence (AID 1113); settings: higher = more signal;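 further: score merges 667 nm fluorescence intensity with signal-to-noise per printed feature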
[17] = small-molecule microarray binders of probe aShh, primary screen, biochemical, biotinylated probe, 635/667 nm fluorescence (AID 1114); settings: higher = more signal;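 further: probe is biotin-labelled aShh protein from a stem cell growth factor screen; measures binding of labelled protein to compounds printed on the slide; score merges feature fluorescence at 667 nm with signal-to-noise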
[18] = small-molecule microarray binders of probe aNog, primary screen, biochemical, biotinylated probe, 635/667 nm fluorescence (AID 1115); settings: higher = more signal;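 further: probe is biotinylated aNog protein used at 0.15 µg/mL for 1 h at 4 C; z-score combines 667 nm fluorescence of each spot with its signal to noise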
[19] = molecular target: Torsin-1A-interacting protein 1 (Homo sapiens) (UniProt Q5JTV8); test: LAP1 binders from COS7 cell lysate, primary screen, small-molecule microarray, 635/667 nm fluorescence (AID 1116); settings: COS7-hLAP1 lysate binding, 635 nm fluorescence, higher = more signal
[20] = molecular target: Alpha-bungarotoxin (Bungarus multicinctus) (UniProt P60615); test: alpha-bungarotoxin binders on microarray, profiling panel, artefact control for SMM control protein annotation, biochemical, small-molecule microarray, Alexa647 label, 635/667 nm fluorescence (AID 1117); settings: alpha-BTX-A647 binding fluorescence, higher = more signal
Sequence of Alpha-bungarotoxin (Bungarus multicinctus) (P60615 whole entry, looked up): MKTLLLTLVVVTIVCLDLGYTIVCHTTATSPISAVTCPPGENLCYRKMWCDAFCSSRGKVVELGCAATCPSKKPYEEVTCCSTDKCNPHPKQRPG

Sequence of Left-right determination factor 2 (Homo sapiens) (O00292 whole entry, looked up): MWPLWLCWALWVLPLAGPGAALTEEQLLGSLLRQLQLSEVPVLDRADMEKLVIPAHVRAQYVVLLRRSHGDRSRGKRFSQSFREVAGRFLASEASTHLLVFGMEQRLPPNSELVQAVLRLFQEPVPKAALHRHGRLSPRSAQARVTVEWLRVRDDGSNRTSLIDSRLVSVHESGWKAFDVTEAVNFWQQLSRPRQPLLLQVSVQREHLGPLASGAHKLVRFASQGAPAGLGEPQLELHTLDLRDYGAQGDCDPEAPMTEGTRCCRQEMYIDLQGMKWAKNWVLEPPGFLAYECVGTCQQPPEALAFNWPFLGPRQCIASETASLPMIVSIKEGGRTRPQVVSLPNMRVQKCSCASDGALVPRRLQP
Sequence of Epidermal growth factor receptor (Homo sapiens) (P00533 whole entry, looked up): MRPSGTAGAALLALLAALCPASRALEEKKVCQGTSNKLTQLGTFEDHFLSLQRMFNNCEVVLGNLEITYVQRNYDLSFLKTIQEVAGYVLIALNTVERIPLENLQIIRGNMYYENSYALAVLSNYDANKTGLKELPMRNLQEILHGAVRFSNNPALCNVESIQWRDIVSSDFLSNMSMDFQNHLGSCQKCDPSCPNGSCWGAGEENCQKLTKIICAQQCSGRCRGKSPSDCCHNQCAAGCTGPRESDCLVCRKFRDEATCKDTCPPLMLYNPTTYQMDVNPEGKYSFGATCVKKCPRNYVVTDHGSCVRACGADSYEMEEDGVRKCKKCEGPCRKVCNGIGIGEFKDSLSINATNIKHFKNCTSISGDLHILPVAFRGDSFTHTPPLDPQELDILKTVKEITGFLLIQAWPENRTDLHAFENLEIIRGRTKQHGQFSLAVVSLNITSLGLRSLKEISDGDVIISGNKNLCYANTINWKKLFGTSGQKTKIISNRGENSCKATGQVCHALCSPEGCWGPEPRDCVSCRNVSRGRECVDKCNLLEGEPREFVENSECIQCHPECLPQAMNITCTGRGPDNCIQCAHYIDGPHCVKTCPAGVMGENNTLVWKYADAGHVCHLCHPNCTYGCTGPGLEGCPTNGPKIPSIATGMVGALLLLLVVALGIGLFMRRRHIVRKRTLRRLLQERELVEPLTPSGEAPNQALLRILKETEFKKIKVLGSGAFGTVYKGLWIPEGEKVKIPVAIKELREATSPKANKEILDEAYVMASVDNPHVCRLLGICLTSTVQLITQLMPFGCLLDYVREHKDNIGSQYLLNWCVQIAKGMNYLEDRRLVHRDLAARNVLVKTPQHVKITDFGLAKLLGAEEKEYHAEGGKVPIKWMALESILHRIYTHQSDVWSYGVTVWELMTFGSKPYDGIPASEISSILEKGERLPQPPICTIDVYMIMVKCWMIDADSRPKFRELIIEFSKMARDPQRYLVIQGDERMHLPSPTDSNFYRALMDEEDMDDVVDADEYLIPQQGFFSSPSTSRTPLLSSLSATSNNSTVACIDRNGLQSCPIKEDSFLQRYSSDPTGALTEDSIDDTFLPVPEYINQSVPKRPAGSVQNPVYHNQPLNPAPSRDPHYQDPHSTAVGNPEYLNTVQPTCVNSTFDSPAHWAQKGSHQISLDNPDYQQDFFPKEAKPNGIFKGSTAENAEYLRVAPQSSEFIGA
Sequence of Follistatin-related protein 3 (Homo sapiens) (O95633 whole entry, looked up): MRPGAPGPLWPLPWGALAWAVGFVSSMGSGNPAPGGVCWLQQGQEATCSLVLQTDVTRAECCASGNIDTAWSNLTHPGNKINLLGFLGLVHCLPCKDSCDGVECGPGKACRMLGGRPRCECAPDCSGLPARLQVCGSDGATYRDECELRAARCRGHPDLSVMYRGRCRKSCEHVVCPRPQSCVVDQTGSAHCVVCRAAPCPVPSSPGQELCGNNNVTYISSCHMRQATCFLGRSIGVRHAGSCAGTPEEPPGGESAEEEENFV
Sequence of Fibroblast growth factor 10 (Homo sapiens) (O15520 whole entry, looked up): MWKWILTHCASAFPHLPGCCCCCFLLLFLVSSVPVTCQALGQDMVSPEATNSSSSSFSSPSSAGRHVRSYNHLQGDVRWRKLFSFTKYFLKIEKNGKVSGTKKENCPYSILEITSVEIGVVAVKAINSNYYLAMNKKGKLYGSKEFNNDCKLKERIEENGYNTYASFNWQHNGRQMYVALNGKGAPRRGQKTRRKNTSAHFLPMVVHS
Sequence of Dickkopf-related protein 1 (Homo sapiens) (O94907 whole entry, looked up): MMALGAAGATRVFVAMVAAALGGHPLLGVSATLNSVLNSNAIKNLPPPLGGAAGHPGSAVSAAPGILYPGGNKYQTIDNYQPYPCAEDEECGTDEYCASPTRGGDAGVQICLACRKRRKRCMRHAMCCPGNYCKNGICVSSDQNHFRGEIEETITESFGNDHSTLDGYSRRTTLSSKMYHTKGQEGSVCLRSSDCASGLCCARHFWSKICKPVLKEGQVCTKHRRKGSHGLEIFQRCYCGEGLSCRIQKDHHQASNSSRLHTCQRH
Sequence of Torsin-1A-interacting protein 1 (Homo sapiens) (Q5JTV8 whole entry, looked up): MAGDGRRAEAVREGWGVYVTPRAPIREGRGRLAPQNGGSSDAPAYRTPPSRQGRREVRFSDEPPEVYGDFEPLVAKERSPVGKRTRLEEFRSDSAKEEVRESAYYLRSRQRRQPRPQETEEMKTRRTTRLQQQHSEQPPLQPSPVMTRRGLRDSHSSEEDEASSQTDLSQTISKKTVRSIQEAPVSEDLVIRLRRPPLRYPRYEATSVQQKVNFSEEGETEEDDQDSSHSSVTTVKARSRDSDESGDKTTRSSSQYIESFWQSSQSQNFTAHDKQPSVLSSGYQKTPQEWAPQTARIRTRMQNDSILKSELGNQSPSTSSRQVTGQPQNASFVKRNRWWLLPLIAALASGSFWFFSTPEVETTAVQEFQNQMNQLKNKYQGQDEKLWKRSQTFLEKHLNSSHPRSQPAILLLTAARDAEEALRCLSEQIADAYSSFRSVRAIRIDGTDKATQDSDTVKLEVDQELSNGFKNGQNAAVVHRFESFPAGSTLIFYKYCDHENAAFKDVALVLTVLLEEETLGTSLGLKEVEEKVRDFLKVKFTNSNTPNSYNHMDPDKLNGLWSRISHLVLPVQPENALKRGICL

SMILES | composite z-score [1] | composite z-score [2] | composite z-score [3] | z-score [4] | composite z-score [5] | composite z-score [6] | composite z-score [7] | composite z-score [8] | composite z-score [9] | composite z-score [10] | composite z-score [11] | z-score [12] | composite z-score [13] | composite z-score [14] | composite z-score [15] | composite z-score [16] | composite z-score [17] | composite z-score [18] | composite z-score [19] | composite z-score [20]
COC(=O)[C@@]1(Cc2ccc(F)cc2)[C@H]2c3cc(C(=O)N(C)C)n(Cc4cc(F)cc5c4OCOC5)c3C[C@H]2CN1C(=O)c1ccccc1 | 0.743 | 1.25 | 1.25 | -1.26 (inactive) | 0.87 | 0.427 | 0.105 | 0.913 | -0.171 | 0.677 | 1.41 | -1.81 | 0.011 | 1.68 | 0.0074 | -0.001 | 0.0856 | 0.468 | 0.822 | 1.04
C=CCN1C(=O)[C@@]2(O[C@@H](CCn3cc([C@H](O)c4ccccc4)nn3)[C@H]([Si](C)(C)c3ccc(OC)cc3)[C@H]2C)c2cc(N3CCC3=O)ccc21 | 1.43 | 0.0289 | 0.257 | -0.429 (inactive) | 0.216 | -0.0371 | -0.0844 | -0.296 | -0.0607 | 0.289 | 0.627 | -3.39 | 0.225 | 0.249 | 0.294 | -0.15 | -0.138 | 0.15 | 0.116 | 0.359
[N-]=[N+]=NCc1ccccc1C[C@@]1(C(=O)N2CCOCC2)N=C(c2ccc(OCCCO)cc2)O[C@@H]1c1ccccc1 | 0.511 | 0.881 | 1.18 | -0.691 (inactive) | 1.03 | 1.28 | 0.0805 | -0.14 | -0.519 | 0.686 | 1.45 | -3.27 | 0.285 | 1.83 | 0.997 | 0.0597 | 0.412 | -0.549 | 2.09 | 0.916
COCCOC(=O)N1C(=O)[C@@]2(c3cc(C#CCCO)ccc31)[C@H](c1ccccc1OCCO)N1[C@H](c3ccccc3)[C@H](c3ccccc3)OC(=O)[C@H]1[C@@H]2C(=O)Nc1nc2ccccc2s1 | 1.5 | 0.95 | 0.856 | -0.713 (inactive) | 0.689 | 1.2 | 0.397 | 0.966 | 0.635 | 0.46 | 0.323 | -1.65 | 0.558 | 1.39 | 0.704 | -0.0519 | 0.173 | 0.429 | 1.62 | 2.29
COc1ccc([Si](C)(C)[C@@H]2[C@@H](CCO)O[C@]3(C(=O)N(Cc4ccc(N5CCCCC5=O)cc4)c4ccccc43)[C@H]2C)cc1 | 1.15 | -0.128 | -0.756 | -1.73 (inactive) | 1.21 | 0.83 | 0.336 | 0.87 | 0.562 | 0.669 | -0.0334 | -5.11 | 0.216 | 0.121 | 0.188 | -0.0758 | 0.191 | 0.0989 | 0.467 | 0.0967
COC(=O)[C@@]1(Cc2ccc(F)cc2)[C@H]2c3cc(C(=O)N(C)C)n(CCc4ccc(O)c(OC)c4)c3C[C@H]2CN1C(=O)c1ccccc1 | 0.0736 | 2.29 | 0.884 | 0.655 (inactive) | 1.05 | 0.776 | 1.45 | 0.62 | 0.399 | 0.366 | 0.768 | 1.09 | 0.543 | 0.187 | -0.323 | 1.2 | 2.74 | 2.48 | 0.279 | 0.434
CCOC(=O)C1=CC[C@@H](c2ccccc2C(F)(F)F)N(S(=O)(=O)c2ccc(C)cc2)[C@H]1c1ccc(C#N)cc1 | 0.668 | 0.648 | 0.276 | -0.476 (inactive) | 0.719 | 1.2 | 0.593 | 0.772 | 0.35 | 0.307 | 0.325 | 0.65 | 0.327 | 1.63 | 0.697 | -0.0152 | -0.283 | -0.301 | 0.408 | 0.969
O=C1N(Cc2ccccc2)c2ccccc2[C@@H]2OC(c3ccc(OCCCO)cc3)=N[C@]12Cc1ccccc1 | 0.959 | 0.659 | 1 | -0.0483 (inactive) | 0.504 | 0.852 | 0.224 | 0.61 | 0.0877 | 1.13 | 1.45 | -2.69 | 0.0601 | 1.05 | -0.338 | 0.0037 | 0.138 | 0.0705 | 0.685 | 0.807
COCCOC(=O)N1C(=O)[C@@]2(c3cc(C#CCCO)ccc31)[C@H](C(=O)Nc1nc3ccccc3s1)[C@H]1C(=O)O[C@H](c3ccccc3)[C@H](c3ccccc3)N1[C@@H]2c1ccccc1OCCO | 1.42 | 0.331 | 0.411 | 0.0499 (inactive) | 1.12 | 1.08 | 0.561 | 1.11 | 0.452 | 0.923 | 0.792 | -1.71 | 0.674 | 0.827 | -0.112 | -0.0025 | 0.0469 | -0.588 | 0.811 | 1.45
NCCCCCNC(=O)[C@@H]1C[C@@H]2C(=O)NCC(=O)N2[C@@H]1c1cccc(OCCO)c1 | 1.06 | 0.237 | 0.0759 | -0.852 (inactive) | 1 | 1.26 | 0.396 | 0.669 | 1.05 | 0.732 | 1.2 | -0.878 | 0.79 | 0.885 | 0.433 | -0.0202 | 0.412 | 0.217 | 0.513 | 1.01
COc1ccc(-c2nc(-c3ccccc3)c3c(c2C)CO[Si]3(C(C)C)C(C)C)cn1 | -0.18 | -0.0958 | -0.505 | 0.0313 (inactive) | 0.984 | 0.729 | -0.0277 | 0.446 | 0.125 | 0.468 | 0.107 | -1.05 | 0.372 | -0.461 | -0.309 | -0.0405 | 0.0278 | -0.294 | 0.104 | 0.397
